# Vaccinia mCherry – inhibitors of vaccinia virus infection (mCherry reporter signal). Vaccinia virus mCherry reporter infection, fluorescence. Potency, µM (top dose mostly 36.5 µM), for inactives: at the top dose activity change, negative = inhibition, actives largely listed as inhibitors. actives 0.63% (n = 310,000). AID 720579; calls by dose curve; tested in A549 cells; also: potency is read from the fitted curve at half-maximal effect; nearly all actives have a fitted effect of over 35% in size
# HCMV antiviral – inhibitors of human cytomegalovirus | activity change, negative = inhibition, % at 57.5 µM | actives 4.5% (n = 410,000) | HFF cells, HCMV-luciferase reporter, 72 h; hits give low values; in the data active = activity change below about -60%; inconclusive = no clear call, values can overlap the other calls; inactive = above about -39%
#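 HFF cells seeded 16 h at 37C, treated with compounds, infected with luciferase-reporter HCMV at MOI 1 PFU/cell; luciferase read at 72 h post infection, normalized to buffer-only and Salinomycin controls.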
# TbPYK inhibitor – inhibitors of Trypanosoma brucei pyruvate kinase | Potency, µM (titrated, usually from 76.8 µM), for the others: top-dose activity, negative = inhibition, actives largely listed as inhibitors | actives 0.12% (n = 410,000) | Q57TT1 | TbPYK enzyme, Kinase-Glo Plus ATP luminescence, 45 min; also: potency is read from the fitted curve at half-maximal effect; nearly all actives have a fitted effect of over 50% in size
#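 Readout: single end-point luminescence (Kinase-Glo Plus, 10 min). Reaction conditions were TbPYK/substrate plus 130 uM ADP, 45 min at RT, pH 7.2 TEA buffer. No-enzyme wells served as controls, and data were normalized before concentration-response fitting.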
# LmPK inh – blocks Leishmania mexicana pyruvate kinase activity | Potency, µM (top dose mostly 57.5 µM), without a hit: at the highest dose activity change, negative = inhibition, actives largely listed as inhibitors | purified LmPK, Kinase-Glo ATP luminescence, 1 h | Q27686 | actives 0.37% (n = 290,000); also: potency is read from the fitted curve at half-maximal effect
# Target sequence (Q27686 whole entry, looked up): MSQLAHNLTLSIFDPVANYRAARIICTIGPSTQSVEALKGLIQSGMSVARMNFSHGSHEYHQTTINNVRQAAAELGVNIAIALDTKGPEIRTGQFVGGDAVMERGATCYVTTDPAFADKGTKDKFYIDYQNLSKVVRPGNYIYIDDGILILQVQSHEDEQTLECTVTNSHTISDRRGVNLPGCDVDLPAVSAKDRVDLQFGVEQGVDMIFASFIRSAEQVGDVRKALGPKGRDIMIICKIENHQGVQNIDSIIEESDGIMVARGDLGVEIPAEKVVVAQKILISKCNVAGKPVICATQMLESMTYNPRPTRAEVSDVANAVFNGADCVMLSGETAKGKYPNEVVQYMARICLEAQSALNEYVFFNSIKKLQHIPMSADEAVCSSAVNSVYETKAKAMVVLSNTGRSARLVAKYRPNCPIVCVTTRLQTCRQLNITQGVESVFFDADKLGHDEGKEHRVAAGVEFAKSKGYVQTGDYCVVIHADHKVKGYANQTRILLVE
#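 Kinase-Glo luminescence read after 1 h RT reaction of 0.1 nM LmPK with 0.5 mM PEP and 0.1 mM ADP. Activity scaled between uninhibited and enzyme-free controls.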
# Vaccinia Venus – inhibitors of vaccinia virus (Venus reporter); Vaccinia virus Venus reporter expression, fluorescence; Potency, µM (titrated, usually from 36.5 µM), for the others: at the highest dose activity change, negative = inhibition, hits mostly inhibitors; actives 0.46% (n = 330,000); AID 720580; calls by dose curve; tested in A549 cells; also: potency is read from the fitted curve at half-maximal effect; nearly all actives have a fitted effect of over 30% in size
# An asterisk follows results filed as active; i = inactive; ? = inconclusive; nt = not tested or not shown; ! = a repeat was not active; [ ] = dose if it differs, or a comment. Sampled rows, rich in hits. Any-hit rate of the full collection: about 5%. Unless noted, calls follow the shape of the dose curve; as a rule, active = well fitted curve in the direction sought with a large enough effect; inconclusive = small, poorly fitted or top-dose-only effect, or another doubt; inactive = no such curve, though single readings can be large; an effect the other way counts as inactive or inconclusive. % is scaled to controls: 0 for no effect and ±100 for the full control effect.
SMILES,Vaccinia mCherry,HCMV antiviral,TbPYK inhibitor,LmPK inh,Vaccinia Venus
CCOC(=O)c1c(NC(=O)c2c(-c3ccccc3)noc2C)sc(C)c1-c1ccccc1,nt,-102*,1%,-3%,-2%
O=S(=O)(Nc1cccc(-c2nc3cccnc3s2)c1)c1ccc2c(c1)OCCO2,-4%,-64*,3%,-3%,-21%
Cc1cc(C)cc(-n2c(C)nc3cc(C(=O)NCc4ccc(F)cc4)ccc32)c1,-13%,-20,-1%,nt,-17%
CC(C(=O)N1CCCC1)N1CCN(S(=O)(=O)c2ccccc2)CC1 (stereo unspecified),nt,0,0%,nt,nt
S=C(NCCN(C1CCCCC1)C1CCCC1)Nc1cccc(Cl)c1,?,-85*,-8%,2%,?
Cc1cc(NCc2ccccn2)n2ncc(-c3ccc(Cl)cc3)c2n1,-24%,-38,-2%,-4%,-21%
O=C(CSCc1c(Cl)cccc1Cl)Nc1ccccc1-c1ccccc1,?,-66*,22%,1%,-18%
Cc1ccc2[nH]c(-c3ccccc3)c(CN3CCCC3)c(=O)c2c1,-25%,-36,3%,9%,?
COc1cc(/C=N/NC(=O)C(=O)/C=C2\NC3(CCCC3)Cc3ccccc32)ccc1O,-30%,7,1%,3%,-25%
Cc1ccccc1NC(=O)C1CC(Cl)=CCC1C(=O)O (stereo unspecified),nt,-18,2%,1%,nt
O=C(c1ccccc1)N1CCc2cc(CNS(=O)(=O)c3ccccc3Cl)ccc21,-27%,-78*,1%,nt,-24%
COc1cccc(-n2c(SCC(=O)Nc3c(C)cc(C)cc3C)nc3c([nH]c4ccccc43)c2=O)c1,4%,-80*,-1%,nt,-3%
CCn1c(=O)c2cc(C(=O)NCCCN(C)Cc3ccccc3)sc2c2ccccc21,-18%,-70*,-1%,nt,-13%
CCOC(=O)c1[nH]nc(-c2c(O)cc(C)cc2O)c1-c1csc(C)n1,-10%,-22,4%,2%,2%
CC(C)(C)C(=O)NCCCc1nc2ccccc2n1CCCOc1ccc(Cl)cc1,nt,-84*,-4%,0%,?
CCc1ccccc1NC(=O)c1cc(S(=O)(=O)NCCc2ccc(OC)c(OC)c2)ccc1F,-11%,-19,12%,nt,-7%
C/C(=N\NC(=O)c1n[nH]c2c1CCC2)c1ccco1,i,-65*,?,16µM*,0%
COc1ccc(C(C)=NOC(=O)c2c(-c3ccccc3Cl)noc2C)cc1CN1CCOCC1,-11%,-60*,-18%,nt,-27%
COc1cccc(-c2nc(CS(=O)(=O)CC(=O)Nc3ccc(C)c(Cl)c3)c(C)o2)c1,-6%,-1,7%,nt,-10%
COCCNC(=O)Cn1nc(-c2ccccc2)c2ccccc2c1=O,10%,0,-2%,1%,-10%
O=C(NCCc1ccc2c(c1)OCCO2)c1cc(F)cc(F)c1,-16%,?,-5%,-6%,-16%
O=C(OC(C(=O)NCc1ccc2c(c1)OCO2)c1ccc(Cl)cc1)c1ccco1 (stereo unspecified),-14%,21,-4%,-2%,-9%
O=C(N/N=C/c1cccc2ccccc12)c1ccncc1,nt,37,1%,-5%,nt
CCN(CC(=O)Nc1ccc(OC)cc1)C(=O)c1ccc2c(c1)NC(=O)C(C)S2 (stereo unspecified),i,0,28µM*,nt,-19%
Nc1c(N(CCO)C(=O)COc2ccc(Cl)cc2)c(=O)[nH]c(=O)n1Cc1ccccc1,nt,?,0%,-6%,nt
SMILES,Vaccinia mCherry,HCMV antiviral,TbPYK inhibitor,LmPK inh,Vaccinia Venus
CCCCc1nc2ccccc2n1CC(=O)NN,-2%,0,-5%,2%,-4%
CN(C)c1ccc(-c2noc(C3CCN(C(=O)Nc4ccc(Cl)cc4)CC3)n2)cc1,0%,18,2%,-4%,6%
COc1cc(/C=C/C(=O)N2CCC=CC2=O)cc(OC)c1OC,-19%,-97*,4%,nt,?
CCCc1nn(C)c(C(=O)Nc2cccc(Cl)c2)c1Cl,-4%,-64*,-5%,-2%,-13%
CCSc1nc(-c2ccccc2)cc(=O)[nH]1,-9%,1,-3%,nt,-8%
CCc1ccc(OCCCSc2nc(-c3ccc(C(C)(C)C)cc3)nc3cc(=O)[nH]n23)cc1,-6%,-84*,-5%,nt,-17%
O=C(NC(c1ccc(Cl)cc1)c1cc(Cl)c2cccnc2c1O)c1cccnc1 (stereo unspecified),-17%,-101*,-6%,1%,-24%
CCOc1ccc(-c2nc(-c3ccccc3)c(-c3ccccc3)[nH]2)cc1OCC,-28%,?,0%,nt,-25%
COc1cccc(C(=O)Nc2ccc(NC(=O)c3ccco3)nc2)c1,-22%,-16,20%,-3%,-18%
O=C(c1ccc2c(c1)N(Cc1cccc(Cl)c1)C(=O)c1ccccc1S2(=O)=O)N1CCN(c2ccccn2)CC1,nt,-84*,2%,-9%,nt
CCOc1ccc(-c2[nH]ncc2-c2ccc(Cl)cc2)c(O)c1,nt,-86*,3%,5%,nt
COCCN1C(=O)c2[nH]nc(-c3ccccc3O)c2C1c1ccc(OCc2ccccc2)c(OC)c1 (stereo unspecified),-12%[7.34 µM],-103*,3%,nt,2%[7.34 µM]
Cc1ccc2c(c1)c1c3n2CCN(C(=O)CN2CCN(C)CC2)C3CCC1 (stereo unspecified),-25%,-20,0%,1%,-13%
Cc1ccc(N=N/C(=C\O)C(=O)c2ccc(Cl)cc2)cc1,-23%,-87*,1%,-4%,-26%
CCCCCCSc1cccc(-c2nc3ccccn3c2NCc2ccccc2)c1,-8%,-65*!,4%,nt,-9%
O=C(O)CSc1cc(NS(=O)(=O)c2ccc(Cl)cc2)c2ccccc2c1O,14µM*,-93*,?,?,?
CC(=O)Oc1ccc(OC(C)=O)c(SCCCCCCl)c1,-22%,-72*,-7%,11µM*,-2%
COC(=O)c1ccc(C(=O)NC2CCCc3c2cnn3-c2ccccc2F)nc1 (stereo unspecified),nt,0,2%,0%,nt
Cc1nc2nc(SCc3ccccc3)[nH]n2c(=O)c1C,nt,30,4%,0%,nt
CCOC(=O)n1c(=O)n(Cc2ccc(OC)cc2)c2ccccc21,?,15,4%,0%,?
O=C(Nc1ccc(Oc2cccc(C(F)(F)F)c2)nc1)c1ccco1,-4%,-72*,-2%,-1%,-21%
Cc1ccccc1-n1c(SCC(=O)Nc2ccccc2)nc2nc3c(cc2c1=O)CCCC3,1%,-80*,1%,1%,-20%
S=C(NCc1cccs1)Nc1cccc(Cl)c1,nt,-69*,4%,6%,nt
CN(C)c1ccc(C(=O)c2ccc(N(C)C)c3ccccc23)cc1,nt,-80*,-6%,2%,?
CCOc1ccc(NCc2cccn2-c2nnc(N3CCC(C(=O)NCCc4ccc(OC)c(OC)c4)CC3)s2)cc1,-13%,-85*,2%,nt,?

# Assay outcomes (PubChem BioAssay)
